The nature of test [1]: qHTS assay for measurement of the activity of small molecule inhibitors on Zika virus induced Caspase-3 activity in human iPSC derived neural progenitor cells (hNPCs) (AID 1224857). Also: nearly all actives have a fitted effect of over 65% in size. Put shortly:
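Zika virus (2 FFU/cell) infection of human iPSC-derived NPCs, 6 h, following 1 h compound preincubation. Read-out: Caspase-Glo 3/7 luminescence.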
(In general: In qHTS, concentration-response curves come from the screen itself.)

A short description of test [2]: qHTS assay for measurement of the activity of small molecule inhibitors on Zika virus induced Caspase-3 activity in human astrocytoma cells (AID 1224859). Put shortly: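 Caspase activation in ZIKV-infected SNB-19 cells (2 FFU/cell, 6 h) measured by Caspase-Glo 3/7 luminescence after 30 min RT; compound pre-incubated 1 h; normalised to uninfected and infected controls.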

Test [3] can be described thus: qHTS Screen of the MIPE 4.0 Collection Against Ewings Sarcoma (RDES) (AID 1259252). Also: nearly all actives have a fitted effect of over 35% in size. Also: potency is read from the fitted curve at half-maximal effect. Put shortly:
(§1)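 Measured: ATP luminescence (CellTiter-Glo) 10 min after reagent addition, following 48 h drug treatment. Relative luciferase units converted to percent activity, with no-cell wells as full and DMSO wells as zero inhibition.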

Test [4] is described as follows: qHTS Screen of the MIPE 4.0 Collection Against Ewings Sarcoma (TC71) (AID 1259253). Also: nearly all actives have a fitted effect of over 40% in size. Also: potency is read from the fitted curve at half-maximal effect. In short, it runs like this:
as §1

The nature of test [5]: qHTS Screen of the MIPE 4.0 Collection Against Ewings Sarcoma (TC32) (AID 1259256). Also: nearly all actives have a fitted effect of over 45% in size. Also: potency is read from the fitted curve at half-maximal effect. In short, it runs like this:
as §1

Test [6] in a line: Identifying Small Molecule Inhibitors of Pancreatic Cancer Stem Cells (SN12C, Adherent) (AID 1259358).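 Also: cell survival measured after 48 h of compound exposure.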 Also: potency is read from the fitted curve at half-maximal effect. In short, it runs like this: (§2)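 After a 4 h attachment period, compounds were pinned into wells and cultures held 48 h under standard incubator conditions. Viability was then measured as CellTiter-Glo luminescence following 10 min at room temperature.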
Test [7] is described as follows: Identifying Small Molecule Inhibitors of Pancreatic Cancer Stem Cells (Panc1, Spheroid) (AID 1259359).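 Also: potency is read from the fitted curve at half-maximal effect; compound exposure lasted 48 h before reading.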 Put shortly:
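Adherent (2D) versus sphere (3D) formats; spheres generated 14 d in SCM beforehand. Compound transferred by pin tool after 4 h, 48 h incubation, CellTiter-Glo endpoint.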

Test [8] is described as follows: Identifying Small Molecule Inhibitors of Pancreatic Cancer Stem Cells (SN12C, Spheroid) (AID 1259360). Also: potency is read from the fitted curve at half-maximal effect. To be noted: Potency: SN12C spheroid viability. In short, it runs like this:
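Monolayer and spheroid cultures are compared. Spheroids form over 14 days in stem cell medium on hydrogel-coated low-attachment plates, then are exposed to compound for 48 h before CellTiter-Glo luminescence.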

A short description of test [9]: Identifying Small Molecule Inhibitors of Pancreatic Cancer Stem Cells (A278, Adherent) (AID 1259361).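 Also: viability read after 48 h compound exposure; nearly all actives have a fitted effect of over 35% in size.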 In short, it runs like this:
as §2

Test [10] in a line: Identifying Small Molecule Inhibitors of Pancreatic Cancer Stem Cells (Panc1, Adherent) (AID 1259362). Also: potency is read from the fitted curve at half-maximal effect. As to conditions: Potency: viability. In short, it runs like this: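 Luminescent ATP readout (CellTiter-Glo) quantifies surviving cells after a 48 h drug incubation. Normalization uses DMSO wells as no inhibition and media-only wells as full inhibition; bortezomib served as positive control.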

Test [11] is described as follows: P-glycoprotein substrates identified in KB-3-1 adenocarcinoma cell line, qHTS therapeutic library screen (AID 1346986). Also: nearly all actives have a fitted effect of over 60% in size.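 Also: potency is read from the fitted curve at half-maximal effect; potency is for cytotoxicity meaning loss of cell viability.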 In short, it runs like this: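 KB-3-1 parental cells and P-gp-overexpressing KB-8-5-11 (colchicine omitted during assay) plated at 500 cells/well, dosed in dose-response, incubated 72 h at 37 degree C. CellTiter-Glo luminescence read; KB-8-5-11 also tested with tariquidar.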

Test [12] is described as follows: P-glycoprotein substrates identified in KB-8-5-11 adenocarcinoma cell line, qHTS therapeutic library screen (AID 1346987). Also: nearly all actives have a fitted effect of over 65% in size. Also: potency is read from the fitted curve at half-maximal effect. Put shortly:
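KB-8-5-11: colchicine-selected sub-line of KB-3-1 over-expressing P-gp; assay medium lacked colchicine. 72 h drug exposure at 37 degree C, CellTiter-Glo.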

The nature of test [13]: NS1 protein of Zika virus - qHTS assay to identify small molecule inhibitors in human HEK 293 cells (AID 1347053). Also: nearly all actives have a fitted effect of over 55% in size. Also: potency is read from the fitted curve at half-maximal effect. In short, it runs like this:
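HEK 293; 20 h pre-culture, 37 C/5% CO2; cpd 1 h pre-infection; ZIKV MR766, MOI = 0.5, 24 h, 37 C; TR-FRET NS1 readout (two anti-NS1 Abs); norm. to no-virus vs infected.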

The nature of test [14]: qHTS Screen of the MIPE 4.0 Collection Against Ewings Sarcoma (EW8) (AID 1259255). Also: nearly all actives have a fitted effect of over 35% in size. Also: potency is read from the fitted curve at half-maximal effect. Put shortly:
as §1

“And” between values parts separate entries of the source, which are not always exact repeats. Equal entries are not always repeated. Records with an inconclusive call do not appear. The source made the active and inactive calls. Calls follow the shape of the dose curve; as a rule, active = well fitted curve in the direction sought with a large enough effect; inconclusive = small, poorly fitted or top-dose-only effect, or another doubt; inactive = no such curve, though single readings can be large; an effect the other way counts as inactive or inconclusive.

Regarding `COc1cc2ncnc(Nc3ccc(F)c(Cl)c3)c2cc1NC(=O)C=CCN1CCCCC1`, the Potency entry in test [1], in test [2], in test [11] and in test [12] was “inactive” each time. The Potency is 16.6 µM (active) in [3]; 2.09 µM (active) in test [4]; 2.96 µM (active) in test [5]; 20.9 µM (active) in test [6]; 23.5 µM (active) in [7]; 29.6 µM (active) in [8]. The Potency in test [10] was 23.5 µM (active). For the same molecule, in test [9], the IC50 (viability decrease) is 16.6 µM (active).
Take `CCCNC(=O)Nc1ccc(Oc2ncnc3cc(OC)c(OC)cc23)cc1Cl`: the Potency entry in test [1], in test [2], in [3], in [4], in test [12] and in [13] was “inactive” throughout.
On to `COc1ccc(C=Cc2cc(OC)c(OC)c(OC)c2)cc1O`, for which the Potency result in test [1], in [2], in test [3], in [4], in test [5] and in test [13] was “inactive” each time. Also, the Potency in test [6] was 0.0026 µM (active); in [8], 2.09 µM (active); in test [12] it was 0.001 µM (active). Also, in test [9], the IC50 (viability decrease) was 0.0017 µM (active).
Turning to `NC(=O)c1c(OCc2c(F)cc(Br)cc2F)nsc1NC(=O)NCCCCN1CCCC1`, the Potency result in test [1], in test [2] and in test [13] was “inactive” in each case. Besides, the Potency is 16.6 µM (active) in [3]; 18.7 µM (active) in test [4]; 14.8 µM (active) in test [5]; 5.26 µM (active) in test [6]; 18.4 µM (active) in [12].
As to `O=C(c1cncc(Br)c1)N1CCC(N2CCCC2)CC1`, the Potency result in test [1], in test [2], in test [3], in [14], in test [5] and in test [11] was “inactive” each time. Moreover, the Potency entry in test [12] is “inactive”.
In the case of `Cc1ccc2nc(NC(=O)CSc3nc4c(c(=O)n3-c3ccccc3)SCC4)sc2c1`, the Potency result in test [1], in test [2], in [12] and in [13] was “inactive” each time. Besides, the Potency in test [3] is 18.7 µM (active); in [14], 16.6 µM (active); in [5], 16.6 µM (active).
Turning to `COc1ccc(-c2cc3c(C)nc(N)nc3n(C3CCC(OCCO)CC3)c2=O)cn1` (centres undefined), the Potency entry in [1] and in test [2] was “inactive” in each case. Besides, the Potency is 0.118 µM (active) in [3]; 0.0662 µM (active) in [14]; 0.0264 µM (active) in test [5]; 0.184 µM (active) in test [11]; 41.8 nM (active) and 366 nM (active) in [12]; 1.48 µM (active) in test [13].
Turning to `CCC(=C(c1ccccc1)c1ccc(OCCN(C)C)cc1)c1ccccc1`, the Potency result in test [1] and in test [2] was “inactive” in each case. Moreover, the Potency in test [3] was 26.4 µM (active); in test [14], 20.9 µM (active); in test [5], 16.6 µM (active); in test [8] it was 18.7 µM (active). In test [9], the IC50 (viability decrease) is 23.5 µM (active).
Take `O=C(Nc1ncc(-c2cc(C(F)F)nn2-c2c(Cl)cccc2Cl)s1)C1CC1`: the Potency entry in [1] and in test [2] was “inactive” in each case. Besides, the Potency in test [3] was 0.418 µM (active); in test [14] it was 0.469 µM (active); in test [5] it was 0.469 µM (active); in test [12], 662 nM (active) and 731 nM (active); in [13], 1.05 µM (active).
With `Clc1cccc(-n2nnnc2NCc2ccccc2Oc2ccccn2)c1Cl`, the Potency result in [1], in [2], in test [3] and in [13] was “inactive” throughout.
As for `CC(NCc1ccc2c(c1)nc(NC(=O)c1ccc(-c3cn[nH]c3)s1)n2CC(C)(C)O)C(C)(C)C` (centres undefined), in test [1], the Potency result was “inactive”. In addition, the Potency was 0.469 µM (active) in [3]; 0.332 µM (active) in [4]; 0.469 µM (active) in [14]; 0.372 µM (active) in test [5]; 0.296 µM (active) in test [6]; 0.166 µM (active) in test [7]. Moreover, the Potency is 0.469 µM (active) in test [8], 0.264 µM (active) in test [10], 4.18 µM (active) in [12] and 4.69 µM (active) in test [13].
Regarding `CC(=O)Nc1sc2c(c1-c1nc3ccccc3s1)CNC2`, the Potency result in test [1], in test [2], in test [6] and in test [13] was “inactive” in each case. Moreover, the Potency is 16.6 µM (active) in test [3]; 16.6 µM (active) in test [14]; 13.2 µM (active) in test [5]; 16.6 µM (active) and 13 µM (active) in [12].
Turning to `CC1COC2(CCN(c3nc(=O)c4cc(C(F)(F)F)cc([N+](=O)[O-])c4s3)CC2)O1` (centres undefined), the Potency entry in [1], in test [2], in test [3], in [14], in test [5] and in [12] was “inactive” in each case. Also, the Potency result in test [13] is “inactive”.
In the case of `Clc1cccc(-c2nnnn2Cc2cccnc2)c1Cl`, the Potency result in test [1], in test [2], in [3], in test [14], in test [5] and in test [11] was “inactive” each time. Also, the Potency result in [12] and in test [13] was “inactive” throughout.
As for `CCOc1cc2ncc(C#N)c(Nc3ccc(F)c(Cl)c3)c2cc1NC(=O)C=CCN(C)C`, the Potency entry in test [1], in test [2] and in test [13] was “inactive” throughout. Further, the Potency in test [3] was 0.105 µM (active); in test [14] it was 0.132 µM (active); in test [6], 0.209 µM (active); in test [7], 16.6 µM (active); in [8], 1.48 µM (active); in [10], 18.7 µM (active). Also, the Potency in test [12] is 10.5 µM (active). In addition, the IC50 (viability decrease) in [9] was 20.9 µM (active).
With `C[C@@H](Oc1cc(-c2cnn(C3CCNCC3)c2)cnc1N)c1c(Cl)ccc(F)c1Cl`, the Potency entry in test [1] and in test [2] was “inactive” throughout. Moreover, the Potency is 16.6 µM (active) in [3]; 10.5 µM (active) in [14]; 18.7 µM (active) in [6]; 20.9 µM (active) in test [8]; 13.2 µM (active) and 16.4 µM (active) and 11.6 µM (active) in test [12]. The IC50 (viability decrease) in test [9] was 4.18 µM (active).
Consider `CC(C)c1cc(-c2n[nH]c(=O)n2-c2ccc3c(ccn3C)c2)c(O)cc1O`, for which the Potency entry in [1], in [2] and in [13] was “inactive” throughout. Moreover, the Potency was 0.105 µM (active) in test [3], 0.0662 µM (active) in [14], 0.0526 µM (active) in [5] and 0.0935 µM (active) in test [12].
Regarding `CCCn1c(=O)c2[nH]c(-c3cnn(Cc4cccc(C(F)(F)F)c4)c3)nc2n(CC)c1=O`, the Potency entry in test [1], in test [2], in test [3], in [14], in [5] and in [11] was “inactive” throughout. Further, the Potency entry in test [12] and in test [13] was “inactive” each time.
Take `CN1CCN(c2ccc3nc(-c4c(N)c5c(F)cccc5[nH]c4=O)[nH]c3c2)CC1`: the Potency entry in [1] and in test [2] was “inactive” each time. For the same molecule, the Potency is 14.8 µM (active) in test [3]; 5.9 µM (active) in test [14]; 14.8 µM (active) in test [5]; 6.62 µM (active) in test [8]; 33.2 µM (active) in [10]; 5.17 µM (active) in [11]. Moreover, in [12], the Potency is 2.64 µM (active) and 8.2 µM (active). In test [9], the IC50 (viability decrease) is 3.32 µM (active).

The values above are taken from PubChem BioAssay (NCATS).
